PubChem BioAssay (NCATS)
Records with an inconclusive call do not appear. Unmarked numbers belong to inactive results. Active and inactive are the calls of the source. The call rests on the fitted dose curve; in most records, active means well fitted cell-killing curve with a large enough effect; inconclusive means small, poorly fitted or top-dose-only effect, or effect the other way; inactive means flat fitted curve, though single readings scatter.

What follows are compounds tested on SKOV3 (assay: Primary qHTS to identify gynecologic anti-cancer compounds using libraries of approved drugs and bioactive compounds (AID 1345084; further: nearly all actives have a fitted effect of over 55% in size)). Details: Gynecologic cancer cell panel viability, ATPlite luminescence, 48 h; series mostly up to 57.5 µM; activity change, negative = cytotoxicity: at the top concentration.
Outline: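 Measured: luminescence after ATPlite addition (15 min, RT). Exposure: 48 h, 37 C, 5% CO2.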
On the % scale 0 is the no-effect control and ±100 the full control effect; potency means the concentration at half of the fitted maximal effect.

| Structure (SMILES) | Potency | activity change, negative = cytotoxicity |
| --- | --- | --- |
| Cc1ccc(C(=O)Nc2cccc(C(F)(F)F)c2)cc1-c1ccc2nc(NCCN3CCOCC3)ncc2c1 | 15.8 µM (active) |  |
| Cc1ccc(CN2CCNCC2)cc1NC(=O)CNc1ccc(F)c(F)c1 |  | 0% |
| CNC(=O)c1ccc(-c2cnc3ncc(Cc4ccc5ncccc5c4)n3n2)cc1F |  | 34.6% |
| CCOc1ccccc1OCCNC(C)Cc1ccc(OC)c(S(N)(=O)=O)c1 (stereo not drawn) |  | -0.0963% |
| N#Cc1c(O)c2c(-c3ccc(-c4ccccc4O)cc3)csc2[nH]c1=O |  | 25.8% |
| CN(C1CCc2c(c3ccccc3n2CC(=O)O)C1)S(=O)(=O)c1ccc(F)cc1 (stereo not drawn) |  | 7.85% |
| CCCn1c(=O)c2[nH]c(-c3cnn(Cc4cccc(C(F)(F)F)c4)c3)nc2n(CC)c1=O |  | 26.1% |
| O=C(O)Cn1nnc(-c2cc(N3CCC(Oc4cc(F)ccc4Br)CC3)no2)n1 |  | 5.55% |
| COc1ccc2c(c1)CC[C@@H](CN(C)CC(=O)O)[C@H]2c1ccccc1 |  | -4.44% |
| CC(C)(C)c1cc(NC(=O)Nc2ccc(-c3cn4c(n3)sc3cc(OCCN5CCOCC5)ccc34)cc2)no1 |  | -21.7% |
| Cc1c(CN2CCN(S(C)(=O)=O)CC2)sc2c(N3CCOCC3)nc(-c3cnc(N)nc3)nc12 | 0.562 µM (active) |  |
| COc1ccc(-c2cc3c(C)nc(N)nc3n(C3CCC(OCCO)CC3)c2=O)cn1 (stereo not drawn) | 1.26 µM (active) |  |
| Cc1ccc(NC(=O)C2(c3ccc4c(c3)OC(F)(F)O4)CC2)nc1-c1cccc(C(=O)O)c1 |  | 2.12% |
| CC(O)C1C(=O)N2C(C(=O)O)=C(SC3CNC(C(=O)N(C)C)C3)C(C)C12 (stereo not drawn) |  | 3.29% |
| COc1cc(Nc2ncc(F)c(Nc3ccc4c(n3)N(COP(=O)(O)O)C(=O)C(C)(C)O4)n2)cc(OC)c1OC | 10 µM (active) |  |
| O=C(c1cncc(Br)c1)N1CCC(N2CCCC2)CC1 |  | 11.7% |
| CCNC(=O)Nc1ccc2ncc(Nc3ccc(C)cc3)nc2n1 |  | 11.6% |

| Structure (SMILES) | Potency | activity change, negative = cytotoxicity |
| --- | --- | --- |
| Cc1nc(N)ncc1-c1nc(N2CCOCC2)c2sc(C(C)(C)O)cc2n1 | 2.82 µM (active) |  |
| C=CC(=O)Nc1cccc(Oc2nc(Nc3ccc(N4CCN(C)CC4)cc3OC)ncc2Cl)c1 | 15.8 µM (active) |  |
| COC(=O)Nc1ccc(-c2nc(N3CCOCC3)c3cnn(C4CCN(Cc5cccnc5)CC4)c3n2)cc1 | 2 µM (active) |  |
| Cc1c(Cn2c(C)nc3c(C(=O)O)cc(N4CCOCC4)cc32)cccc1C(F)(F)F |  | -2.67% |
| CCCCCCCCCC(=O)N[C@@H](Cc1c[nH]c2ccccc12)C(=O)N[C@H](CC(N)=O)C(=O)N[C@@H](CC(=O)O)C(=O)N[C@@H]1C(=O)NCC(=O)N[C@@H](CCCN)C(=O)N[C@@H](CC(=O)O)C(=O)N[C@H](C)C(=O)N[C@@H](CC(=O)O)C(=O)NCC(=O)N[C@H](CO)C(=O)N[C@@H]([C@@H](C)CC(=O)O)C(=O)N[C@@H](CC(=O)c2ccccc2N)C(=O)O[C@@H]1C |  | -9.8% [at 25.3 µM] |
| CCCCCN(CCC12CC3CC(CC(C3)C1)C2)C(=O)NCCCc1ccncc1 |  | 27.7% |
| O=C1CCC[C@@H]2[C@H]3CCC[N+]4([O-])CCC[C@@H](CN12)[C@@H]34 (stereo partly drawn) |  | 3.9% |
| Clc1cccc(-n2nnnc2NCc2ccccc2Oc2ccccn2)c1Cl |  | 15% |
| CCCNC(=O)Nc1ccc(Oc2ncnc3cc(OC)c(OC)cc23)cc1Cl |  | 2.24% |
| CNC(=O)c1ccc(N2C(=S)N(c3cnc(C#N)c(C(F)(F)F)c3)C(=O)C23CCC3)cc1F |  | 27.3% |
| C[C@]12CC[C@H](O)CC1=CCC1C2CC[C@]2(C)C(n3cnc4ccccc43)=CCC12 (stereo partly drawn) |  | 0.402% |
| Clc1cccc(-c2nnnn2Cc2cccnc2)c1Cl |  | 2.97% |
| CC(=O)c1c(C)c2cnc(Nc3ccc(N4CCNCC4)cn3)nc2n(C2CCCC2)c1=O |  | 4.84% [at 6.55 µM] |
| OCc1ccc(-c2ccc(-c3ccc(CO)s3)o2)s1 | 12.6 µM (active) |  |
| CC(C)c1noc(N2CCC(COc3ccc(-c4ccc(S(C)(=O)=O)cc4)nc3)CC2)n1 |  | 35.6% |
| COc1cc2c(Oc3ccc(NC(=O)C4(C(=O)Nc5ccc(F)cc5)CC4)cc3F)ccnc2cc1OCCCN1CCOCC1 | 22.4 µM (active) |  |
